# Assay outcomes: PubChem BioAssay, National Center for Advancing Translational Sciences (NCATS)
# Compounds with a hit are over-represented: about 2.2% of the library has one in this group of screens.
# TDP-43 yeast inh: inhibitors of TDP-43 toxicity in yeast. TDP-43 expressing yeast growth rescue, BacTiter-Glo, 24 h. Potency, µM (top dose mostly 46.1 µM), inactives show top-dose growth rescue (activation), actives largely listed as activators. hit rate 1.8% among 410,000. AID 652104; further: % of control where 0% means no effect; nearly all actives have a fitted effect of over 50% in size
#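 Luminescence from BacTiter-Glo reports growth of TDP-43-expressing yeast after 24 hr at 30 deg C with compound. Cells were raffinose-pregrown to mid-log, then seeded in galactose medium at OD600=0.02.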
# Mito fusion yeast: inhibitors of mitochondrial division or activators of mitochondrial fusion; S. cerevisiae fusion-defective mutant growth rescue, CellTiterGlo 48 h; AID 485298; hit rate 0.23% among 320,000; Potency, µM (series often up to 46.1 µM), without a hit: at the top dose growth rescue (activation), usual class: activators; further: % of control where 0% means no effect; nearly all actives have a fitted effect of over 45% in size
#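 Yeast fusion mutant, YPEG (non-fermentable carbon), compound, 48 h at 37C non-permissive; CellTiterGlo added, 10 min RT, luminescence read. Rescued growth = division inhibition.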
# aSyn rescue: inhibitors of alpha-synuclein toxicity in yeast; Yeast expressing alpha-synuclein, growth rescue, BacTiter-Glo, 24 h; Potency, µM (series often up to 46.1 µM), for inactives: at the top dose growth rescue (activation), usual class: activators; hit rate 0.14% among 370,000; further: % of control where 0% means no effect; nearly all actives have a fitted effect of over 65% in size
#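 Galactose-induced alpha-syn yeast (OD600=0.02, raffinose-pregrown) + pinned cpd, 24 hr, 30 deg C; growth by BacTiter-Glo luminescence. Growth restoration scores as activation.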
# Abeta rescue: restores growth of yeast expressing A-beta42 peptide; hit rate 0.063% among 410,000; Potency, µM (highest dose often 46.1 µM), usual class: activators; AID 1347071; yeast expressing A-beta42, growth rescue, OD600, 48 h; response scale: 0% DMSO, 100% iron-clioquinol control; further: nearly all actives have a fitted effect of over 55% in size
#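 Growth rescue measured by 600 nm absorbance after 48 h yeast culture at 30 C with compound. Values normalized between DMSO and an equimolar ferric chloride plus clioquinol control.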
# FUS yeast rescue: suppressors of FUS proteinopathy in yeast | Potency, µM (doses to about 76.6 µM), actives largely listed as activators | hit rate 0.24% among 390,000 | S. cerevisiae FUS-expressing, growth rescue, OD600, 24 h;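 further: plate controls were DMSO vehicle for no effect and reference control for full effect; nearly all actives have a fitted effect of over 55% in size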
#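 FUS-expressing yeast, raffinose-pregrown, induced in 2% galactose minimal medium at OD 0.005; compounds in a dilution series, 24hr at 30C. Growth restoration read as absorbance at 600 nm. CP55940 positive control, DMSO negative.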
# Starred values were filed as active, the others as inactive; i = inactive; u = inconclusive; x = not tested or not shown; ! = a repeat was not active; [ ] = remark or other dose. The call rests on the fitted dose curve; in most records, active means well fitted curve in the direction sought with a large enough effect; inconclusive means small, poorly fitted or top-dose-only effect, or another doubt; inactive means no such curve, though single readings can be large; an effect the other way counts as inactive or inconclusive. Potency means the concentration at half of the fitted maximal effect.
SMILES,TDP-43 yeast inh,Mito fusion yeast,aSyn rescue,Abeta rescue,FUS yeast rescue
Cc1cc(/C=C/c2ccnc3ccccc23)ccc1N(CCCl)CCCl,x,x,3%,x,x
NCCCNCCSP(=O)(O)O,x,-34%,-11%,x,x
Cn1c(C(=O)NCCOc2ccccc2Cl)cc(=O)n(C)c1=O,-33%,5%,-7%,i,i
Cc1cc(C(=O)O)c(C)n1C1CC1,-4%,13%,11%,i,i
COC(=O)C1=C(c2ccc(-c3ccccc3)c(F)c2)C[C@@H]2CC[C@H]1N2C(=O)NCCCOC(C)C,23%,u,11%,i,u
Brc1c(Br)c(Br)c2n[nH]nc2c1Br,x,4.6µM*,-46%,x,x
COc1ccc(-c2ccc3c(c2)CN(C(=S)NCCc2ccccc2)Cc2cnnn2-3)cc1,u,x,4µM*,i,i
O=C(Nc1cccc(C(F)(F)F)c1)C1CCCN1S(=O)(=O)c1cccc2nsnc12 (centres undefined),u,x,x,i,i
C=CCN1CCc2cccc3c2[C@H]1Cc1ccc(O)c(O)c1-3,x,4.1µM*!,14%,i,i
CCc1ccc(NC(=O)c2ccc(F)c(S(=O)(=O)N3CCC4(CC3)OCCO4)c2)cc1,u,x,x,i,i
CC(C(=O)O)c1ccc(-c2ccccc2)c(F)c1 (centres undefined),16µM*,2%,-12%,i,i
CCCc1cc(N2CCN(c3ccc(OC)cc3)CC2)n2cnnc2n1,u,x,x,i,i
c1ccc(C(c2ccccc2)c2cccnc2)cc1,-3%,x,u,i,u
COc1ccc(Cn2c(O)c(/C=N/NC(=O)c3ccccc3)c(=O)[nH]c2=O)cc1,17%,1%,-13%,i,i
CCC1(C)CC(C(N)=S)CCO1 (centres undefined),-94%,8%,-36%,i,i
CCC1(OC(=O)CN)C(=O)OCc2c1cc1n(c2=O)Cc2cc3ccccc3nc2-1 (centres undefined),27%,0.79µM*,3%,i,i
S=C(S)N1CCCC1,1%,-82%,u,i,i
C#CCCC[C@@H]1OC(=O)CNC(=O)C([C@@H](C)CC)NC(=O)[C@@H]2CCCN2C(=O)C([C@@H](C)CC)OC(=O)[C@H](Cc2ccccc2)N(C)C(=O)[C@H](C(C)C)NC(=O)C1(C)C (some centres undefined),-7%,x,3%,i,7.9µM*
CCOC(=O)[C@]12Cc3c(cc(OC)c(OC)c3OC)[C@H]1N(C)C(=O)c1cc(OC)ccc12,18µM*,x,0%,i,i
COc1ccc(C/C(=N\OC(C)=O)c2ccc(OC)cc2)cc1,u,-4%,-19%,i,i
Cc1cccc(-n2c(-c3cccs3)nc3ccccc3c2=O)c1,20µM*,17%,12%,i,i
O=C1NCCOC(=O)[C@@H](Cc2ccc(F)cc2)CC/C=C/C[C@H]1CC(=O)N(CCO)Cc1ccccc1,19%,x,u,i,i
Cc1cccn2c(=O)c3c(nc12)N1CCC(Cc2ccccc2)CC1C1(C3)C(=O)N(C)C(=O)N(C)C1=O (centres undefined),29%,18µM*,5%,i,i
CC(C)(C)C(O)C(Oc1ccc(Cl)cc1)n1cncn1 (centres undefined),2.5µM*,35µM*,u,u,i
O=C(Nc1ccc(Cl)cc1)Nc1nccs1,20µM*,4%,-3%,i,i
SMILES,TDP-43 yeast inh,Mito fusion yeast,aSyn rescue,Abeta rescue,FUS yeast rescue
COc1ccc(-c2nc(CN3C(=O)CN=C(c4ccccc4)c4cc(Cl)ccc43)c(C)o2)cc1,0%[9.22 µM],x,x,i,u
Cc1nc2cc([N+](=O)[O-])ccc2c(=O)n1-c1ccc(Br)cc1,-1%,0%,-1%,i,i
C[Se]C[C@H](N)C(=O)O,x,u,-19%,x,x
O=Cc1cn(Cc2cccc([N+](=O)[O-])c2)c2ccccc12,28%,14%,8%,i,x
O=C(Oc1ccc([N+](=O)[O-])cc1)N1CCN(/[N+]([O-])=N/Oc2ccc([N+](=O)[O-])cc2[N+](=O)[O-])CC1,x,x,-49%,x,x
Cc1cccc(Cn2cc(C=O)c3ccccc32)c1,14µM*,27%,7%,i,i
O=C(NC1CCCCC1)N1Cc2cc(-c3ccccc3)ccc2-n2nncc2C1,20µM*,x,10%,i,i
O=C(O)C(F)(F)S(=O)(=O)O,3%,3.2µM*,7%,i,i
CC(C)(O)[C@@H]1C2OC(=O)[C@@H]1[C@]1(O)C[C@H]3O[C@]34C(=O)O[C@H]2[C@]14C (tested in a mixture with another compound),x,-4%,3%,x,x
COc1ccc(-c2ccc3c(c2)CN(C(=O)CCc2ccccc2)Cc2cnnn2-3)cc1,u,x,-3%,i,u
O=C(CCc1ccccc1)N1Cc2cc(-c3cccc(F)c3)ccc2-n2nncc2C1,u,x,28%,i,i
S=C(NCCc1ccccc1)N1Cc2ccc(Br)cc2-n2nncc2C1,25µM*,x,u,u,i
O=c1[nH]cc(N(CCCl)CCCl)c(=O)[nH]1,x,x,x,x,i
CCOc1ccc(N2CC(c3nc4ccccc4n3CCC3CCCCC3)CC2=O)cc1 (centres undefined),25µM*,x,x,i,i
CC(=O)OCC1=C(C(=O)O)N2C(=O)[C@@H](NC(=O)CCC[C@@H](N)C(=O)O)[C@H]2SC1,x,4%,-7%,x,x
COc1ccc(CCNC(=O)c2cnc3sc(N4CCCCCC4)nn3c2=O)cc1,u,x,x,i,i
O=S(=O)(c1ccc(Cl)cc1)N1Cc2cc(Br)ccc2-n2nncc2C1,20µM*,x,4%,i,i
COc1ccc(CNC(=O)c2cnn3c(C)c(Cc4ccc(F)cc4)c(C)nc23)cc1,u,x,x,i,i
Cn1ncc2c(NCc3ccc(Cl)cc3)ncnc21,u,x,x,i,i
